Measurements as given in PubChem BioAssay (EPA / NIEHS).
Records with an inconclusive call do not appear. Active and inactive are the calls of the source. Rule for the calls, unless noted: active = hit-call score of the fitted dose curve at least 0.9, where 1 is the maximum; inactive = score below 0.9.

Tests used:
[1] = target: Paired box protein Pax-6 (Homo sapiens) (UniProt P26367); assay: ATG_Pax6_CIS: Attagene CIS-FACTORIAL HepG2 Assay for human Paired Box 6 (PAX6) (AID 2282956); settings: HepG2 CIS-FACTORIAL PAX6 reporter transcription, RNA readout; actives raise or lower the signal
Outline: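 After twenty-four hours of chemical exposure, transfected HepG2 cells are harvested for RNA. Cis-promoter reporter transcripts are amplified, fluorescently labelled and sized by capillary electrophoresis, with gain and loss of signal scored against DMSO.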

[2] = ATG_PXRE_CIS: Attagene CIS-FACTORIAL HepG2 Assay for human Pregnane X Receptor Element (PXRE) (AID 2282957); settings: HepG2 Attagene CIS-FACTORIAL PXRE reporter, mRNA; actives raise or lower the signal
Outline: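 Transfect HepG2 with MRTUs (cis promoter elements); dose chemical, incubate 24 h; isolate RNA, RT with oligo(dT), PCR, 6-FAM label, HpaI cut, CE. Gain/loss fit vs DMSO.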

[3] = ATG_PPRE_CIS: Attagene CIS-FACTORIAL HepG2 Assay for human Peroxisome Proliferator-activated Response Element (PPRE) (AID 2282958); settings: HepG2 PPRE cis-element reporter, Attagene transcription factor profiling; actives raise or lower the signal
Outline: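 Transcript-level reporter induction in transfected HepG2 cells after 24 h chemical exposure, quantified by fluorescence from RT-PCR products separated by capillary electrophoresis.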

[4] = ATG_RORE_CIS: Attagene CIS-FACTORIAL HepG2 Assay for human RAR-related Orphan Receptor Element (RORE) (AID 2282959); settings: HepG2 Attagene cis-factorial RORE reporter, mRNA; actives raise or lower the signal
Outline: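 Multiplexed reporter assay measuring mRNA induction from a cis promoter element in transiently transfected HepG2 cells after 24 h treatment. Detection via RT-PCR and capillary electrophoresis fluorescence; DMSO serves as baseline.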

[5] = ATG_Sox_CIS: Attagene CIS-FACTORIAL HepG2 Assay for human SRY-box transcription factor (SOX) (AID 2282960); settings: HepG2 Attagene cis-factorial SOX reporter, mRNA; actives raise or lower the signal
Outline: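 Cells were transfected with reporter constructs under cis-regulatory promoters, then exposed to chemicals for 24 h. Reporter transcripts were quantified by fluorescence after RT-PCR and capillary electrophoresis; activity was fitted in both directions against DMSO.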

[6] = target: Transcription factor Sp1 (Homo sapiens) (UniProt P08047); assay: ATG_Sp1_CIS: Attagene CIS-FACTORIAL HepG2 Assay for human Specificity Protein 1 (Sp1) (AID 2282961); settings: HepG2 Sp1 cis-reporter transcription, actives raise or lower the signal
Outline: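 Measures mRNA induction of an Sp1-linked reporter in HepG2 cells 24 h post-dosing. Multiplexed reporters read by RT-PCR and capillary electrophoresis; DMSO serves as negative control and baseline.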

[7] = ATG_SREBP_CIS: Attagene CIS-FACTORIAL HepG2 Assay for human Sterol Regulatory Element Binding (SREBP) (AID 2282962); settings: HepG2 Attagene cis-factorial SREBP reporter, mRNA; actives raise or lower the signal
Outline: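 Twenty-four hours after chemical dosing of transfected HepG2 cultures, reporter RNA was converted to cDNA, amplified, end-labelled with 6-FAM and resolved by capillary electrophoresis. Responses were fitted relative to DMSO.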

[8] = target: Signal transducer and activator of transcription 3 (Homo sapiens) (UniProt P40763); assay: ATG_STAT3_CIS: Attagene CIS-FACTORIAL HepG2 Assay for human Signal Transducer and Activator of Transcription 3 (STAT3) (AID 2282963); settings: HepG2, Attagene cis-factorial STAT3 reporter transcription; actives raise or lower the signal
Outline: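 Transcript-level reporter assay. HepG2 transient MRTU transfection, 24 h exposure, fluorescence detection after RT-PCR and CE; DMSO baseline.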

[9] = ATG_TA_CIS: Attagene CIS-FACTORIAL HepG2 Assay for human TA Basal Promoter (AID 2282964); settings: HepG2 Attagene CIS-factorial TA basal promoter reporter; actives raise or lower the signal
Outline: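 Fluorescence from labelled RT-PCR reporter fragments, separated by capillary electrophoresis, gives the signal. Cells: HepG2 transiently carrying multiple reporter units, 24 h chemical dosing. Gain or loss relative to DMSO.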

[10] = ATG_TCF_b_cat_CIS: Attagene CIS-FACTORIAL HepG2 Assay for human T-Cell-Factor with beta-catenin (TCF/b-cat) (AID 2282965); settings: HepG2 TCF/beta-catenin cis-reporter transcription, actives raise or lower the signal
Outline: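 HepG2 cells transiently transfected with multiple cis-promoter-regulated reporter transcription units, so endogenous transcription factor activity is measured. Reporter mRNA read 24 hours after dosing by RT-PCR, fluorescent labelling and capillary electrophoresis; bidirectional fitting against DMSO.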

[11] = ATG_TAL_CIS: Attagene CIS-FACTORIAL HepG2 Assay for human TAL Basal Promoter (AID 2282966); settings: HepG2 Attagene cis-factorial TAL promoter reporter; actives raise or lower the signal;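 note: background control endpoint measuring basal TAL promoter reporter mRNA not a specific factor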
Outline: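 Fluorescence of labelled reporter cDNA fragments, resolved by capillary electrophoresis, gave the readout. Human HepG2 liver cells carried transiently transfected cis-element reporter units and were treated for 24 hours; activity was fitted bidirectionally against DMSO.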

[12] = ATG_TGFb_CIS: Attagene CIS-FACTORIAL HepG2 Assay for human Transforming Growth Factor (TGF) (AID 2282967); settings: HepG2 Attagene CIS TGFb reporter, mRNA transcription; actives raise or lower the signal
Outline: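 Bidirectional fitting relative to DMSO gave the endpoint. Underlying data: reporter mRNA from HepG2 cells carrying transiently transfected cis-regulated reporter constructs, harvested 24 h after dosing and analyzed by RT-PCR and capillary electrophoresis.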

[13] = ATG_VDRE_CIS: Attagene CIS-FACTORIAL HepG2 Assay for human Vitamin D Receptor Element (VDRE) (AID 2282968); settings: HepG2 VDRE cis-reporter transcription, actives raise or lower the signal
Outline: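 RT-PCR/CE readout of reporter mRNA; HepG2, transient transfection, 24 h dosing; DMSO baseline; bidirectional analysis.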

[14] = target: Nuclear receptor subfamily 1 group I member 3 (Homo sapiens) (UniProt Q14994); assay: ATG_CAR_TRANS: Attagene TRANS-FACTORIAL HepG2 Assay for human Constitutive Androstane Receptor (CAR) (AID 2282969; active = hit-call score of the fitted dose curve at least 0.9, where 1 is the maximum;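 note: activators raise reporter mRNA above DMSO so AC50 marks induction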); settings: HepG2 Attagene TRANS-FACTORIAL CAR reporter
Outline: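 HepG2 cells transiently transfected with multiplexed GAL4-UAS reporter units expressing chimeric NR-Gal4 proteins; compound exposure 24 h. Reporter mRNA measured by RT-PCR, 6-FAM labelling, HpaI digestion and capillary electrophoresis; gain-of-signal fitted against DMSO baseline.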

[15] = target: Estrogen receptor (Homo sapiens) (UniProt P03372); assay: ATG_ERa_TRANS: Attagene TRANS-FACTORIAL HepG2 Assay for human Estrogen Receptor alpha (ERa) (AID 2282970; active = hit-call score of the fitted dose curve at least 0.9, where 1 is the maximum); settings: HepG2 Attagene TRANS ERa GAL4 reporter, mRNA
Outline: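 Human liver HepG2, transient transfection of multiple GAL4-UAS reporter units; TRANS format (exogenous NR-Gal4 chimera). 24 h dosing. Readout: reporter mRNA, RT-PCR, 6-FAM primer extension, HpaI digest, capillary electrophoresis. Positive direction vs DMSO.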

[16] = target: Steroid hormone receptor ERR1 (Homo sapiens) (UniProt P11474); assay: ATG_ERRa_TRANS: Attagene TRANS-FACTORIAL HepG2 Assay for human Estrogen-Related Receptor alpha (ERRa) (AID 2282971; active = hit-call score of the fitted dose curve at least 0.9, where 1 is the maximum); settings: HepG2 Attagene TRANS reporter, ERRa transactivation
Outline: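 Reporter transcript induction was quantified by RT-PCR and capillary electrophoresis of FAM-labelled, HpaI-cut products after 24 h treatment of HepG2 cells carrying transiently transfected GAL4-UAS reporter units and an exogenous ERRa-Gal4 fusion; activity scored as increase over DMSO.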

[17] = target: X-box-binding protein 1 (Homo sapiens) (UniProt P17861); assay: ATG_Xbp1_CIS: Attagene CIS-FACTORIAL HepG2 Assay for human X-box Binding Protein 1 (XBP1) (AID 2282972); settings: HepG2 XBP1 cis-element reporter, Attagene multiplex; actives raise or lower the signal
Outline: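 After a 24-hour chemical exposure of HepG2 cells carrying cis-regulated reporters, reporter mRNA levels are assessed. Quantification uses RT-PCR, 6-FAM labelling and capillary electrophoresis. Gain- or loss-of-signal is fitted against DMSO.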

[18] = ATG_GAL4_TRANS: Attagene TRANS-FACTORIAL HepG2 Assay for GAL4 (Internal Marker) (AID 2282976; active = hit-call score of the fitted dose curve at least 0.9, where 1 is the maximum); settings: HepG2 Attagene TRANS GAL4 internal marker reporter
Outline: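 First, HepG2 cells were transfected with reporter units under GAL4-UAS control. Next, they were treated with chemical for 24 h. Finally, RNA was reverse-transcribed, PCR-amplified, FAM-labelled and resolved by capillary electrophoresis, with induction scored against DMSO.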

[19] = ATG_M_19_TRANS: Attagene TRANS-FACTORIAL HepG2 Assay for M19 Transcription Factor (Internal Marker) (AID 2282974; active = hit-call score of the fitted dose curve at least 0.9, where 1 is the maximum); settings: HepG2 Attagene TRANS-FACTORIAL M19 internal marker reporter
Outline: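 After transfection of HepG2 with GAL4-UAS-driven reporter constructs, cells are dosed for 24 h. Total RNA is reverse-transcribed, reporter sequences PCR-amplified and labelled, then HpaI-digested and sized by capillary electrophoresis.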

Measured: AC50

Sequence of Signal transducer and activator of transcription 3 (Homo sapiens) (P40763 whole entry, looked up): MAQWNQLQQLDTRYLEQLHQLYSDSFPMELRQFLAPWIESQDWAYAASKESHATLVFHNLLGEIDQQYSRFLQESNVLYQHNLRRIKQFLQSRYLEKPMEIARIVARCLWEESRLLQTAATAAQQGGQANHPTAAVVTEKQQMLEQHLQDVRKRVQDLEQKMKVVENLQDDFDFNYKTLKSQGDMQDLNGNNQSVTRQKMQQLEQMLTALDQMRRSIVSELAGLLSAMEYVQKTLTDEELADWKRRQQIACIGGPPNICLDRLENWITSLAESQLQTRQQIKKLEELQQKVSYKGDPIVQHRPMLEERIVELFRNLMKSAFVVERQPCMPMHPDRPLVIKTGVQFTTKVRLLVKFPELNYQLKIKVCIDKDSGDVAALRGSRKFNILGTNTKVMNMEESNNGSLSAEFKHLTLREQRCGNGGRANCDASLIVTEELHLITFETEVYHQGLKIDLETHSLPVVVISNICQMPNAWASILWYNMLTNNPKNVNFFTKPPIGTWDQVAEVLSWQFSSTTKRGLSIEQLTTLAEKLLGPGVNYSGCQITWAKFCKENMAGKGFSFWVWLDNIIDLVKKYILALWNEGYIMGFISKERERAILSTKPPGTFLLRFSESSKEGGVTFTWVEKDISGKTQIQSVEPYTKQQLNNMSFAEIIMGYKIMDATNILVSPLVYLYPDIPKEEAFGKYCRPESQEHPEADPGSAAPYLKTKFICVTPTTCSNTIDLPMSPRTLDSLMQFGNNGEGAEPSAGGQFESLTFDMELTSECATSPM
Sequence of X-box-binding protein 1 (Homo sapiens) (P17861 whole entry, looked up): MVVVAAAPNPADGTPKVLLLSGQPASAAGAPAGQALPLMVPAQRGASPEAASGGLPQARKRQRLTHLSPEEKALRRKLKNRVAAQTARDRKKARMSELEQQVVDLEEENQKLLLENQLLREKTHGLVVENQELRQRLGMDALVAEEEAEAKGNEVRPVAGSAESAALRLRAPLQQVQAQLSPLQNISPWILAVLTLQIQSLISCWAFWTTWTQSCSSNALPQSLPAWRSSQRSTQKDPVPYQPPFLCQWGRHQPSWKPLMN
Sequence of Steroid hormone receptor ERR1 (Homo sapiens) (P11474 whole entry, looked up, the tested form may be a part): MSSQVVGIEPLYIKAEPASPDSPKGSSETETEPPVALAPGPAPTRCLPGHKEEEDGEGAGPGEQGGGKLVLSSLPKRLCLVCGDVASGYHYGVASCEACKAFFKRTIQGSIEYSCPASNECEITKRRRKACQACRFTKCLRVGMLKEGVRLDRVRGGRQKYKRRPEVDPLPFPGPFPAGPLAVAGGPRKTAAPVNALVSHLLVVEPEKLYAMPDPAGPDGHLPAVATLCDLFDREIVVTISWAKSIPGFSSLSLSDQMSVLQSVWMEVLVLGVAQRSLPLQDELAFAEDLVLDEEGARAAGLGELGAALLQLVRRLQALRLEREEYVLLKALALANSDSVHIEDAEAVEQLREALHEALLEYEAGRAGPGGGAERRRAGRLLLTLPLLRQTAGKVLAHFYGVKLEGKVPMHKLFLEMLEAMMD
Sequence of Paired box protein Pax-6 (Homo sapiens) (P26367 whole entry, looked up): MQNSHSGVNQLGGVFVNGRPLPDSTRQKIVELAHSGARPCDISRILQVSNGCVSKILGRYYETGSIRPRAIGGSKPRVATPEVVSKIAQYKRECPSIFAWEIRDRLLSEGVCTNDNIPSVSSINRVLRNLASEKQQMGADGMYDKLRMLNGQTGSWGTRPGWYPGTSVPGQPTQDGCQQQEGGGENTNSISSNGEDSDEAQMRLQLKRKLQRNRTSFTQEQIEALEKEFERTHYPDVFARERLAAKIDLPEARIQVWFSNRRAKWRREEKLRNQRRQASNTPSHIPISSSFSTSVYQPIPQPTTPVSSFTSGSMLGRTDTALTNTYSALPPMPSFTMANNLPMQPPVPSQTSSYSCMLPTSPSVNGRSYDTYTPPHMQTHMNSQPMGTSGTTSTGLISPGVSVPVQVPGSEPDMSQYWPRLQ
Sequence of Estrogen receptor (Homo sapiens) (P03372 whole entry, looked up, the tested form may be a part): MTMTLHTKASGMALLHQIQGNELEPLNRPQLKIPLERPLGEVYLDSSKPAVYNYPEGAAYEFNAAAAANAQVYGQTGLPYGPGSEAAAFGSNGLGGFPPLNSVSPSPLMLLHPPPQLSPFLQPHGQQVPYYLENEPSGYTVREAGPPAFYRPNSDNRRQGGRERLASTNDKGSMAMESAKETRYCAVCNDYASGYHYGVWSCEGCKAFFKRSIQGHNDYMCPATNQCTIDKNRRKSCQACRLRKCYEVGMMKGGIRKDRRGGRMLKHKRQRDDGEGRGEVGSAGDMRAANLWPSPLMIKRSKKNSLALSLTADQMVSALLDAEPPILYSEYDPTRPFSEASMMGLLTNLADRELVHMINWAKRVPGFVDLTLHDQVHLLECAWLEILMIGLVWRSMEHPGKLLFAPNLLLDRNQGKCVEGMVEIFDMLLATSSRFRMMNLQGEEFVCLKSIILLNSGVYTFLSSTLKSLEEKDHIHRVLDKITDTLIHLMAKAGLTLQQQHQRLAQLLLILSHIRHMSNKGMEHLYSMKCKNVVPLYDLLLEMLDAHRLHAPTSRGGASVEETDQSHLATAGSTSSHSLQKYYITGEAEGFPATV
Sequence of Nuclear receptor subfamily 1 group I member 3 (Homo sapiens) (Q14994 whole entry, looked up, the tested form may be a part): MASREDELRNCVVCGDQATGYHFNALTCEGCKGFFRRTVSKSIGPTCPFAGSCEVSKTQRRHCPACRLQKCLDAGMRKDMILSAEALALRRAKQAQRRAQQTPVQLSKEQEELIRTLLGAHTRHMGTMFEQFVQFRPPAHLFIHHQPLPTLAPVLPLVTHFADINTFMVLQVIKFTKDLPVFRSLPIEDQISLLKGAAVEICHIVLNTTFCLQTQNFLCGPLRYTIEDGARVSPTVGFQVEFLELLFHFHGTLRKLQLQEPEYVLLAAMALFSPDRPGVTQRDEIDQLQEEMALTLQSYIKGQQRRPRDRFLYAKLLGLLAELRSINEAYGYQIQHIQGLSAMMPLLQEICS
Sequence of Transcription factor Sp1 (Homo sapiens) (P08047 whole entry, looked up): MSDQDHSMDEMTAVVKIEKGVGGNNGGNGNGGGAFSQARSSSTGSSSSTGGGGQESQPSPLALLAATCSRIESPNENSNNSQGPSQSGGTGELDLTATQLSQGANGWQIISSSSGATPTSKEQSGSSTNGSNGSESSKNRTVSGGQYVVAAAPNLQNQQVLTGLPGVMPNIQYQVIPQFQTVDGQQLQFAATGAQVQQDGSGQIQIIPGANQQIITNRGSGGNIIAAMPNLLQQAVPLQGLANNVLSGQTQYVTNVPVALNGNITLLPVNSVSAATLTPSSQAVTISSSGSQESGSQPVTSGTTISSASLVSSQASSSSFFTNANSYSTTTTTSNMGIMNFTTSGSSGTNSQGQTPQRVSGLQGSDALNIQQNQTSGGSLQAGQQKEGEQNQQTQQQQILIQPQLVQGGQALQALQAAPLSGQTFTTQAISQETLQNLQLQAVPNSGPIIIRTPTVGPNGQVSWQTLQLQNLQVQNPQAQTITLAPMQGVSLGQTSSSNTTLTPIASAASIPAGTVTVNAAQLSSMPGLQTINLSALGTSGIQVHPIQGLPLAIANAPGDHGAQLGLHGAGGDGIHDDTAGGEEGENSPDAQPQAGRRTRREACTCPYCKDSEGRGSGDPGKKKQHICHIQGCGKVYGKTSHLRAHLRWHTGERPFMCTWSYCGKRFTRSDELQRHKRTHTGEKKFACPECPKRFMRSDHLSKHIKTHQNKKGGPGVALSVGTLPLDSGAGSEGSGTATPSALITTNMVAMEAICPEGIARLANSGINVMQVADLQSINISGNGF

NC(=O)C(F)(F)C(F)(F)C(F)(F)C(F)(F)F
inactive: [1] | [2] | [3] | [4] | [5] | [6] | [7] | [8] | [9] | [10] | [11] | [12] | [13] | [14] | [15] | [16] | [17] | [18]

CCCCCCOC(=O)c1ccccc1O
inactive: [1] | [3] | [4] | [5] | [6] | [7] | [8] | [9] | [10] | [11] | [12] | [13] | [14] | [17] | [19]
active: [2] 62.5 µM | [15] 92.5 µM

CCc1ccc(C(c2ccc(CC)cc2)C(Cl)Cl)cc1
active: [2] 2.28 µM | [13] 2.84 µM | [15] 7.49 µM
inactive: [1] | [3] | [4] | [6] | [7] | [8] | [9] | [10] | [11] | [12] | [14] | [17] | [19]

O=C(O)C(F)(F)C(F)(F)C(F)(F)C(F)(F)C(F)(F)C(F)(F)C(F)(F)C(F)(F)C(F)(F)C(F)(F)C(F)(F)C(F)(F)F
inactive: [1] | [2] | [3] | [4] | [7] | [8] | [9] | [11] | [13] | [14] | [15] | [17] | [19] | [18]
active: [10] 100 µM | [12] 65.5 µM

CCN(Cc1cccc(S(=O)(=O)O)c1)c1ccc(C(=C2C=CC(=[N+](CC)Cc3cccc(S(=O)(=O)O)c3)C=C2)c2ccc(O)cc2S(=O)(=O)[O-])cc1
inactive: [1] | [2] | [4] | [5] | [7] | [8] | [9] | [10] | [11] | [12] | [13] | [14] | [15] | [16] | [17] | [19]
active: [3] 17.8 µM

C=CC(=O)OCC(F)(F)C(F)(F)C(F)(F)C(F)(F)COC(=O)C=C
inactive: [2] | [3] | [8] | [9] | [11] | [12] | [14] | [19] | [18]
active: [1] 62.1 µM | [4] 40.3 µM | [6] 44.7 µM | [7] 72.4 µM | [10] 44.9 µM | [13] 50 µM | [15] 38.3 µM | [17] 36.4 µM

O=C(Cl)C(F)(F)C(F)(F)C(F)(F)C(F)(F)C(F)(F)C(F)(F)C(F)(F)C(F)(F)F
active: [1] 54.1 µM | [2] 8.97 µM | [3] 33.4 µM | [4] 44.5 µM | [10] 33.4 µM | [13] 52.2 µM | [15] 25.5 µM | [17] 41.9 µM
inactive: [5] | [7] | [8] | [9] | [11] | [12] | [14] | [16]

O=C(O)C(F)(F)C(F)(F)C(F)(F)C(F)(F)C(F)(F)C(F)(F)C(F)(F)C(F)(F)C(F)(F)C(F)F
inactive: [1] | [4] | [6] | [7] | [8] | [9] | [10] | [11] | [12] | [13] | [14] | [16] | [17] | [18]
active: [2] 18.8 µM | [3] 9.33 µM | [15] 24.6 µM

CC(C)(C)c1ccc(OC2CCCCC2O)cc1 (centres undefined)
inactive: [1] | [3] | [4] | [6] | [8] | [9] | [10] | [11] | [12] | [14] | [15] | [17] | [19] | [18]
active: [2] 1.73 µM | [7] 26.5 µM | [13] 26.8 µM

FC(F)(F)C(F)(F)C(F)(F)N(C(F)(F)C(F)(F)C(F)(F)F)C(F)(F)C(F)(F)C(F)(F)F
inactive: [1] | [2] | [3] | [4] | [6] | [7] | [8] | [9] | [10] | [11] | [12] | [13] | [14] | [15] | [16] | [17] | [19] | [18]
